# Source: PubChem BioAssay (National Center for Advancing Translational Sciences (NCATS))
# Sm TGR block = blocks Schistosoma mansoni thioredoxin glutathione reductase; Potency, µM (doses to about 114 µM), for inactives: at the highest dose activity change, negative = inhibition, most hits filed as inhibitors; AID 485364; Q962Y6; actives 3% (n = 360,000); purified TGR, DTNB reduction, TNB absorbance 405 nm; also: potency is read from the fitted curve at half-maximal effect; % is scaled to controls: 0 for no effect and ±100 for the full control effect; nearly all actives have a fitted effect of over 60% in size
#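 TGR 20 nM + NADPH 100 uM (dispensed conc.), cpd preinc 15 min RT; start with NADPH (500 uM addition) then DTNB (15 mM addition). Kinetic TNB absorbance, 405 nm filter. Four-parameter Hill fit across titration.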
# Pf growth 48h = P. falciparum growth inhibition at 48 hours (one generation); Potency, µM (top dose mostly 28.7 µM), without a hit: top-dose activity change, negative = inhibition, hits mostly inhibitors; P. falciparum luciferase growth in erythrocytes, 48 h; AID 504832; actives 5.9% (n = 310,000); also: potency is read from the fitted curve at half-maximal effect; % is scaled to controls: 0 for no effect and ±100 for the full control effect
#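 Luciferase-expressing P. falciparum in infected erythrocytes (2% hematocrit, 0.1% parasitemia final) in RPMI 1640/0.5% Albumax were exposed to compound for 48 hours at 37 C, 5% CO2; growth read as luminescence.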
# HCV inhibitor = blocks hepatitis C virus; Huh7.5.1 HCVcc-Cre infection, luciferase reporter, 44 h; Potency, µM (series often up to 41.8 µM), inactives show at the top dose activity change, negative = inhibition, actives largely listed as inhibitors; actives 3.4% (n = 340,000); also: potency is read from the fitted curve at half-maximal effect; % is scaled to controls: 0 for no effect and ±100 for the full control effect
#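 HCVcc-Cre virus at an moi near 0.5 was added right after compound to cells cultured 4 h from seeding (1,000 cells/well). Luciferase activity was determined 44 h later, 15 min after substrate addition at RT.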
# HCMV antiviral = inhibitors of human cytomegalovirus. activity change, negative = inhibition, % at 57.5 µM. HFF cells, HCMV-luciferase reporter, 72 h; stronger effect = lower value. actives 4.5% (n = 410,000); in the data active = activity change below about -60%; inconclusive = no clear call, values can overlap the other calls; inactive = above about -39%; also: % is scaled to controls: 0 for no effect and ±100 for the full control effect
#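 Human foreskin fibroblasts infected with luciferase-reporter HCMV at MOI 1 PFU/cell, compounds at two doses. Luciferase measured 72 h post infection; normalized to buffer-only basal and Salinomycin (10uM) controls.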
# SARS PLpro yeast = blocks SARS-CoV papain-like protease in a yeast assay; S. cerevisiae expressing SARS-CoV PLpro, growth rescue; Potency, µM (series often up to 32.9 µM), without a hit: at the top dose activity, positive = growth rescue, hits mostly activators; actives 0.19% (n = 330,000); AID 485353; calls by dose curve; also: potency is read from the fitted curve at half-maximal effect; 0% is about no effect; nearly all actives have a fitted effect of over 55% in size
# Pf growth 96h = P. falciparum growth inhibition at 96 hours; P. falciparum luciferase reporter growth, 96 h; Potency, µM (highest dose often 28.7 µM), without a hit: at the top dose activity change, negative = inhibition, usual class: inhibitors; AID 504834; actives 6.9% (n = 320,000); also: potency is read from the fitted curve at half-maximal effect; % is scaled to controls: 0 for no effect and ±100 for the full control effect
#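 Compounds incubated with erythrocytes infected by luciferase-expressing P. falciparum (2% hematocrit, 0.05% parasitemia final) for 96 hours, 37 C in 5% CO2. Growth inhibition scored as decreased luciferase luminescence.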
# * marks the source's active call; other numbers are inactive results; i = inactive; ? = inconclusive; nt = not tested or not shown. This is a sample that favours compounds with a hit; in the whole collection about 15% have one here. Unless noted, calls follow the shape of the dose curve; as a rule, active = well fitted curve in the direction sought with a large enough effect; inconclusive = small, poorly fitted or top-dose-only effect, or another doubt; inactive = no such curve, though single readings can be large; an effect the other way counts as inactive or inconclusive.
SMILES,Sm TGR block,Pf growth 48h,HCV inhibitor,HCMV antiviral,SARS PLpro yeast,Pf growth 96h
Fc1cccc(Cl)c1CNCCCSc1ncccn1,-10.3%,-10.8%,-4.7%,13.7,13.8%,13.1µM*
COc1cccc2c1NC(C(=O)O)C1CC=CC21 (configuration not stated),7.08µM*,-15.7%,-8.9%,nt,1.2%,79.9%
COc1cc(/C=C/c2ccc3cccc(O)c3n2)ccc1O,-2.9%,-60.5%,11.2µM*,86.3,-11.3%,?
O=C(Nc1cccc(F)c1)N(Cc1ccc(Cl)cc1)CC(O)C(F)(F)F (configuration not stated),2.6%,8.28µM*,11.2µM*,?,-25.2%,2.62µM*
COc1ccc(/C=C2\SC(=S)N(CCC(=O)Nc3ccc(O)cc3)C2=O)cc1,1.4%,56.7%,?,-5.2,-3.9%,?
C=CCNc1nc(-c2ccccc2)nc(-n2ccnc2)n1,-25.1%,13.1µM*,2.51µM*,10.8,-6.8%,?
COc1cccc(NC(=O)CN2C(=O)CC(c3ccco3)Sc3ccccc32)c1 (configuration not stated),-0.1%,nt,nt,-105.4*,nt,nt
O=C(NCC1CCCO1)C(c1ccc(F)cc1)N(Cc1ccc(F)cc1)C(=O)Cn1nnc(-c2cccs2)n1 (configuration not stated),4.6%,?,2.51µM*,-22.1,-2.8%,?
COc1cccc(/C=C/C(=O)NNC(=O)c2ccccc2)c1OC,nt,nt,-3.0%,106.5,-6.2%,nt
Cc1cc(Br)ccc1NC(=O)c1sc2nc3n(c(=O)c2c1C)CCCC3,22.4µM*,nt,nt,-33.0,nt,nt
CN(C)c1ccc(/C=C/[N+](=O)[O-])cc1,-1.2%,19.2%,9.7%,4.3,-58.6%,-0.3%
COc1cccc(OC)c1C(=O)Nc1ccc(S(=O)(=O)Nc2nccc(C)n2)cc1,4.0%,nt,nt,-5.3,nt,nt
Cc1cccc(-c2cc3nc4c(c(N5CCC6(CC5)OCCO6)n3n2)CCCC4)c1,nt,nt,10µM*,-3.5,nt,nt
O=C(c1cccc(Cl)c1)C1CCCN(C(=O)c2ccc3c(c2)OCO3)C1 (configuration not stated),3.5%,13.3%,?,-11.8,0.3%,?
CCCOc1ccc(-c2nc(C#N)c(NCCCn3ccnc3)o2)cc1,-21.9%,10.4µM*,?,?,3.5%,7.38µM*
CC12CCC(=O)N1C(C(=O)Nc1ccc(SC(F)F)cc1)CS2 (configuration not stated),1.3%,-17.5%,?,3.5,nt,-9.8%
CCC[C@H]1[C@@H](NS(=O)(=O)c2cn(C)cn2)CC[C@@]23CCCN2C(=O)CCC[C@@H]13,nt,nt,nt,-23.3,nt,nt
Cc1ccc(NC(=O)CCCn2c3ccccc3c(=O)c3cc(C)ccc32)c(Br)c1,-4.3%,nt,nt,?,nt,nt
O=CN(Cc1nc2ccccc2[nH]1)c1ccc(C(=O)O)cc1,nt,nt,6.3%,5.2,nt,nt
O=C(CSc1nc(-c2ccccc2)cc(=O)[nH]1)Nc1ccc(F)c(F)c1,18.3%,1.1%,12.6%,2.1,-0.8%,29.4%
O=C(Nc1ccc(N2CCN(Cc3ccccc3F)CC2)cc1)c1ccc([N+](=O)[O-])o1,-1.6%,1.85µM*,?,-100.2*,1.9%,?
COc1ccc(NC(=O)c2ccc3c(c2)NC(=O)CS3)cc1S(=O)(=O)Nc1ccc(Br)cc1,nt,-27.6%,?,-26.9,1.2%,-20.0%
CCN(CC(=O)Nc1c(F)cccc1F)C(=O)c1ccc2c(c1)C(=O)N(c1ccccc1C)C2=O,nt,nt,nt,-26.0,nt,nt
CC1=NN(Cc2ccccc2)C(=O)C1C(c1ccc(Cl)cc1)C(C#N)C#N (configuration not stated),14.1µM*,?,3.4%,-23.3,-2.3%,?
O=S1(=O)CC(O)C(N=Nc2c(O)n(Cc3ccccc3)c3ccccc23)C1 (configuration not stated),?,-2.8%,-1.9%,0.0,0.3%,-8.6%
